From PubChem
VDR inh – blocks the human vitamin D receptor. P11473. VDR-SRC2-3 peptide fluorescence polarization, 2 h. Potency, µM, for inactives: max response, negative = inhibition, actives largely listed as inhibitors. 400,000 tested, 0.93% active. AID 504847; further: potency means the concentration at half of the fitted maximal effect; on the % scale 0 is the no-effect control and ±100 the full control effect
Target sequence (P11473 whole entry, looked up): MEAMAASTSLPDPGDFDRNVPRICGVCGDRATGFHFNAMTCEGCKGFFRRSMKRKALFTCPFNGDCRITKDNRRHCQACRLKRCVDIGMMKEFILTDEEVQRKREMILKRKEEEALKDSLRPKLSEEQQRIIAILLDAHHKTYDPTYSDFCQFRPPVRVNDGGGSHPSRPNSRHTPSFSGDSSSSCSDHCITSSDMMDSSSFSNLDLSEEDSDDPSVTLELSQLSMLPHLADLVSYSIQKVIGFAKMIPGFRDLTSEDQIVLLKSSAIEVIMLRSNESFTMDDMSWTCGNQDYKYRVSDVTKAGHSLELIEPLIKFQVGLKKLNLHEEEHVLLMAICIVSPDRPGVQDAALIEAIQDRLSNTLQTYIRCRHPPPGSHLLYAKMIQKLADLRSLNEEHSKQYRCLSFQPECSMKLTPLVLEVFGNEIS
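After 23 nl compound addition and a short centrifugation, plates sat for 2 hours at ambient temperature; polarization of fluorescence then indicated loss of VDR binding to peptide SRC2-3.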
CBFb RUNX1 block – inhibitors of human CBF-beta and RUNX1 interaction. Q01196+Q13951. AlphaScreen CBFb-His/RUNX1-biotin binding, biochemical. Potency, µM (series often up to 59.8 µM), for the others: at the highest dose activity, negative = inhibition, actives largely listed as inhibitors. 230,000 tested, under 10 active. AID 1477; further: % of control where 0% means no effect
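AlphaScreen proximity signal reports loss of binding between His-tagged CBF-beta and biotin-labelled RUNX1, each at 30 nM. Proteins are pre-associated for 20 minutes, compounds added for 15 minutes, then beads for 90 minutes, all at ambient temperature.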
KCNH2 WT inh – KCNH2 (human, wildtype) channel inhibition; Q12809; U2OS, BacMam KCNH2, thallium flux FluxOr; stronger effect = lower value; activity change, % at 1.84 µM; 340,000 tested, 0.37% active; AID 720551;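 active means maximum activity change below -70%; inconclusive means maximum activity change between -70% and -50%; inactive means maximum activity change above -50%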; further: on the % scale 0 is the no-effect control and ±100 the full control effect
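U2OS cells were transduced with wild-type KCNH2 virus (2.03 x 10^8 / mL) for 4 h at room temperature, then cultured overnight at 37 C. Thallium flux was read with FluxOr dye. Rate constants were normalized to DMSO controls.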
PLK1 PBD inh – inhibitors of human PLK1 polo-box domain binding; Potency, µM, for inactives: max response, negative = inhibition, most hits filed as inhibitors; AID 720504; Plk1 PBD binding of FITC phosphopeptide, fluorescence polarization; 360,000 tested, 2.8% active; further: potency means the concentration at half of the fitted maximal effect; series mostly up to about 57 µM; on the % scale 0 is the no-effect control and ±100 the full control effect; nearly all actives have a fitted effect of over 65% in size
MBNL1-CUG inh – blocks human MBNL1 binding to CUG repeat RNA. Potency, µM (titrated, usually from 57.5 µM), for the others: at the top dose activity change, negative = inhibition, actives largely listed as inhibitors. AID 2675. 280,000 tested, 0.036% active. TR-FRET MBNL1-His/biotin-(CUG)12 binding, 665/545 ratio. Q9NR56; active means well fitted inhibition curve with a large enough effect in the signal ratio, with a control signal flat, not every such curve was filed as active; inconclusive means small, poorly fitted or top-dose-only effect, or effect the other way, or a change in a side signal; inactive means no such curve, though single readings can be large or run the other way; the % refers to the signal ratio; further: potency means the concentration at half of the fitted maximal effect; on the % scale 0 is the no-effect control and ±100 the full control effect
Target sequence (Q9NR56 whole entry, looked up): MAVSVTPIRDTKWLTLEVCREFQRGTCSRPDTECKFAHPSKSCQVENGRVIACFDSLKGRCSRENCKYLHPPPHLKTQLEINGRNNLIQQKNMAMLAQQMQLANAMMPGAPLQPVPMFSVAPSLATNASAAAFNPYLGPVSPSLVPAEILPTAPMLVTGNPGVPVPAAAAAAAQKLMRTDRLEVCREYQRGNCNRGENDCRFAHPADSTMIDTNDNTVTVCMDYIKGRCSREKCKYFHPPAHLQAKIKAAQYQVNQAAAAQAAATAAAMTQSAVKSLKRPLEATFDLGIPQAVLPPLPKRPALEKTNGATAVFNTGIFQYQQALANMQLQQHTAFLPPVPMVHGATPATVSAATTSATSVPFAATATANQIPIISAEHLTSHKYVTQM
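TR-FRET between His-tagged MBNL1 and biotin-(CUG)12 RNA, detected with Tb anti-His antibody (0.055 ng/ul) and streptavidin-XL665 (5 nM), 60 min at room temperature. Compounds titrated 92 nM to 58 uM; 665/545 nm ratio normalized to buffer and complex controls.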
KCNH2 3.1 inh – blocks the human KCNH2 3.1 channel isoform; U2OS KCNH2 3.1, thallium flux FluxOr; stronger effect = lower value; activity change, % (tested at about 1.8 µM); 340,000 tested, 0.95% active;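 active means maximum activity change below -70%; inconclusive means maximum activity change from -70% to -50%; inactive means maximum activity change above -50%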;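 further: thallium influx rate constant from kinetic fluorescence after stimulation buffer; on the % scale 0 is the no-effect control and ±100 the full control effect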
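We transduce U2OS cells with the mutant 3.1 virus, culture them overnight, load FluxOr with Red40 quencher for 45 min, then add stimulation buffer and read kinetically for 2 min to derive a normalized rate constant.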
* = called active by the depositor; ? = inconclusive; nt = no result given; ! = not confirmed by another sample; [ ] = remark or other dose. Most compounds without a hit are left out; they make up all but 3.8% or so of the library. Unless noted, the call rests on the fitted dose curve; in most records, active means well fitted curve in the direction sought with a large enough effect; inconclusive means small, poorly fitted or top-dose-only effect, or another doubt; inactive means no such curve, though single readings can be large; an effect the other way counts as inactive or inconclusive.

SMILES | VDR inh | CBFb RUNX1 block | KCNH2 WT inh | PLK1 PBD inh | MBNL1-CUG inh | KCNH2 3.1 inh
Cc1ccc2c(c1)-c1nc(-c3ccc4c(c3)NC(=O)CO4)cc(-c3ccc(F)cc3)c1CO2 | -19.1% | nt | nt | nt | nt | nt
Cn1cnc([N+](=O)[O-])c1Sc1nc2ccccc2[nH]1 | -14.8% | 8.0% | 0.7 | -12.4% | nt | -11.5
CCCc1cc(C(N)=O)c(NC(=O)c2ccoc2C)s1 | -5.5% | 1.1% | -3.7 | 29.9µM* | -7.4% | -4.4
Cn1nccc1NC(=O)Nc1cccc([N+](=O)[O-])c1 | -10.2% | 7.5% | 1.9 | -3.6% | ? | -23.4
CC(C)(C)C(=O)N(Cc1nc2ccccc2c(=O)[nH]1)Cc1cccs1 | 5.4% | -1.0% | 4.5 | -0.5% | -6.9% | 9.8
O=C(CSc1nnc(NC(=O)C2CC(=O)N(c3ccc(F)cc3)C2)s1)NCc1ccco1 (centres undefined) | 79.4µM* | nt | -6.9 | ? | 1.0% | -9.2
COc1ccc(C(=S)N2CCN(c3cccc(Cl)c3)CC2)c(OC)c1 | ? | -23.1% | 4.9 | 11.9µM* | 2.1% | 2.5
O=S(=O)(O)c1cccc2c(N=Nc3ccc(O)c4ncccc34)cccc12 | -12.0% | nt | 0.7 | 21.2µM* | ? | -6.3
Cc1ccc(S(=O)(=O)c2cn(CC(=O)Nc3ccccc3C)c3cc4c(cc3c2=O)OCO4)cc1 | -13.5% | nt | nt | nt | nt | nt
COc1ccc(/C=C2\C(=O)ON=C2c2cccc([N+](=O)[O-])c2)cc1 | nt | -12.8% | nt | nt | 17.2% | nt
Cc1cccc(N2CCN(C(=O)Cc3c(C(=O)O)c(C)cn3C)CC2C)c1 (centres undefined) | 3.3% | nt | nt | nt | nt | nt
CC(C)c1ccc(S(=O)(=O)c2cnc(SCC(=O)Nc3ccc(F)cc3F)nc2N)cc1 | 5.9% | nt | nt | nt | nt | nt
Cc1cccc2cc(C3CC(c4cccs4)=NN3C(=O)CCC(=O)O)c(Cl)nc12 (centres undefined) | ? | 2.5% | 1.8 | 26.7µM* | 15.8% | 2.7
CC(C)Oc1ccc(CNC(=O)CN2C(=O)CCn3nc(-c4cn(C)c5ccccc45)cc32)cc1 | 19.5% | nt | nt | nt | nt | nt
CC(C)N(Cc1ccccc1)C(C)C (tested in a mixture with another compound) | -3.6% | 22.3% | nt | nt | nt | nt
O=C(O)CCc1nn2c3ccccc3n(Cc3ccccc3F)c2nc1=O | ? | 13.6% | -4.0 | 26.7µM* | 0.0% | -1.6
O=C(CN1CCN(Cc2ccccc2)CC1)Nc1ccc(Cl)cc1 | 12.7% | nt | 3.7 | -2.6% | 2.2% | 22.6
CCOc1ccc(C(C)=O)cc1N1C(=O)C2C3C=CC(O3)C2C1=O (centres undefined) | 22.4µM* | -0.6% | -15.9 | 26.7µM* | -7.5% | -3.1
Cc1ccc2c(CN3CCN(S(=O)(=O)/C=C/c4ccccc4)CC3)cc(=O)oc2c1 | -2.5% | 18.2% | -32.2 | -7.4% | nt | -88.5*
NC(=O)C1CCCN1C(=O)C(Cc1cnc[nH]1)NC(=O)C1CCC(=O)N1 (centres undefined) | 2.2% | 0.7% | nt | nt | nt | nt
N#Cc1ccccc1OCCCN1CCC(Cc2ccccc2)CC1 | -1.2% | nt | -89.6* | 0.7% | -3.4% | -96.5*
CCC(C)[C@H]1CNCCN1CCC12CC3CC(CC(C3)C1)C2 (some centres undefined) | -8.0% | nt | -14.8 | -1.4% | nt | -136.2*
CCCCN1C(=S)SC(C)(C)C1/[N+]([O-])=C/c1cccnc1 (centres undefined) | -2.4% | 2.1% | -4.1 | -14.1% | 4.3% | 7.2
O=C(CN1C(=O)c2ccccc2C1=O)NCc1ccc(F)cc1 | ? | nt | -2.6 | 7.52µM* | 1.9% | 3.1
CC(/C=C\c1ccccc1)=C/C(=O)O | -10.2% | -4.9% | -6.8 | 4.7% | 0.4% | -16.6
SMILES | VDR inh | CBFb RUNX1 block | KCNH2 WT inh | PLK1 PBD inh | MBNL1-CUG inh | KCNH2 3.1 inh
COC(=O)Cc1c(C)c2ccc3c(c2oc1=O)CN(Cc1ccccc1Cl)CO3 | 11.9% | nt | nt | nt | nt | nt
O=S(=O)(N/N=C\c1c(F)cccc1Cl)c1ccc(Cl)cc1 | ? | 2.2% | 0.4 | 15µM* | -0.9% | -4.5
COc1ccc(Cn2c(C(=O)O)c(CNCCc3cccs3)c3ccc(C)cc32)cc1 | 22.9% | nt | nt | nt | nt | nt
CC(C)Cc1nn2c(=O)cc(COc3ccc(NC(=O)c4ccco4)cc3)nc2s1 | 1.8% | nt | 2.4 | -8.0% | 4.0% | 17.6
Cc1ccc(CNc2ccc(N3CCOCC3)cc2)cc1 | -18.5% | nt | -0.8 | -9.2% | 15.4% | -6.9
Cc1ccc(OCC(=O)Nc2cc(C(=O)O)cc(C(=O)O)c2)cc1C | 17.8µM* | -1.0% | -0.1 | 2.99µM* | -4.6% | -7.1
OC(COCc1ccc(Cl)cc1)CN1CCCCC1 (centres undefined) | 3.4% | nt | 8.4 | -7.3% | -10.2% | -4.6
CCOc1ccc(NC(=O)C2CSC(c3ccncc3)=N2)cc1 (centres undefined) | ? | -0.2%[2.36 µM] | -120.4* | -13.4% | 3.4% | -172.8*
COc1cc2c(cc1OC)C(C)N(CCN1C(=O)c3ccccc3C1=O)CC2 (centres undefined) | -20.9% | nt | 1.6 | -1.3% | -3.3% | 3.0
Cc1ccc2c(c1)C(c1ccccc1)N(C(=O)Cc1ccc(F)cc1)CC(=O)N2 (centres undefined) | -21.5% | nt | nt | nt | nt | nt
O=C(NNc1cc(Cl)ccc1Cl)C1CCC1 | ? | 3.3% | 10.1 | 26.7µM* | nt | 0.5
CC#CCCC(=O)N1C=Cc2ccccc2C1C#N (centres undefined) | -18.0% | 1.9% | 3.5 | 11.9µM* | 12.8% | 3.2
Cc1ccc(C)c2c1[nH]c1ccccc12 | 2.9% | 6.7% | -2.2 | -3.8% | -0.3% | 3.7
CCCCN(Cc1ccccc1)S(=O)(=O)c1cc(Br)cc2c1N(C(=O)C1CC1)CC2 | -3.4% | nt | nt | nt | nt | nt
CC(C)c1ccc(OCc2ccc(C(=O)N3CCN(c4ccccn4)CC3)cc2)cc1 | -2.2% | -1.5% | -15.2 | -0.6% | 10.4% | -71.8*
COc1ccc(C(C[N+](=O)[O-])c2c(-c3ccccc3)cc3ccccn23)cc1OC (centres undefined) | -10.8% | -16.1% | 9.5 | -28.2% | 16.9% | 2.9
CCN(CC)CCOC(=O)C(Cc1ccco1)Cc1cccc2ccccc12 (centres undefined) | -10.8% | nt | -7.0 | 1.3% | nt | -73.8*
CCOC(=O)c1c(C)oc2ccc(O)c(CN3CCCCC3)c12 | 1.3% | 4.3% | 11.5 | 1.8% | -2.1% | -1.4
